The panel holds about 79,000 compounds, 15% with a hit somewhere; the sample as a whole holds those more often. The source made the active and inactive calls. No stated cut-off is given here; in the data, active means growth inhibition above about 70%; inactive means the rest.
Assays:
[1] = NCI Yeast Anticancer Drug Screen. Data for the rad50 strain (AID 155);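 further: 0% = growth of vehicle-only cultures of the same strain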; details: S. cerevisiae rad50 strain growth inhibition, active compounds read high
Summary of the method: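 DNA repair mutant yeast, compound exposure, growth read-out; inhibition is taken relative to vehicle.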

[2] = NCI Yeast Anticancer Drug Screen. Data for the mec2-1 strain (AID 157); details: S. cerevisiae mec2-1 strain, active compounds read high
Summary of the method: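 Vehicle-treated cultures served as reference for growth inhibition of compound-exposed mec2-1 yeast.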

[3] = NCI Yeast Anticancer Drug Screen. Data for the sgs1 mgt1 strain (AID 161);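 further: 0% = growth of cultures given vehicle only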; details: S. cerevisiae sgs1 mgt1 strain, active compounds read high
Summary of the method: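 Genetically altered yeast, compound exposure, growth inhibition relative to vehicle.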

[4] = NCI Yeast Anticancer Drug Screen. Data for the cln2 rad14 strain (AID 165);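 further: 0% = growth equal to vehicle treated cultures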; details: S. cerevisiae cln2 rad14 strain, active compounds read high
Summary of the method: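 Each compound was tested on cln2 rad14 yeast. Inhibition of growth was calculated against vehicle-exposed controls.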

[5] = NCI Yeast Anticancer Drug Screen. Data for the bub3 strain (AID 167); details: S. cerevisiae bub3 mutant strain, active compounds read high
Summary of the method: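 In this screen, a yeast mutant lacking normal mitotic checkpoint function is challenged with compound. Relative growth versus vehicle gives the inhibition value.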

[6] = NCI Yeast Anticancer Drug Screen. Data for the mlh1 rad18 strain (AID 175); details: S. cerevisiae mlh1 rad18 strain growth inhibition, active compounds read high
Summary of the method: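 Vehicle-treated cultures served as the reference for growth inhibition in a yeast strain carrying DNA damage repair alterations exposed to each compound.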

[7] = at 5.0 µM (retest, dose inferred, filed as 0.5)
[8] = at 50.0 µM (retest, dose inferred, filed as 5.0)

Measured: growth inhibition

COc1cc(-c2ccc(-[n+]3nc(Cc4ccc5c(c4)OCO5)nn3-c3ccccc3)c(OC)c2)ccc1-[n+]1nc(Cc2ccc3c(c2)OCO3)nn1-c1ccccc1
inactive: [1]; [7] 4% | [1]; [8] 41% | [1]; at 50.0 µM 68.8% | [2]; [7] 1% | [2]; [8] 46% | [3]; [7] 1% | [3]; [8] 49% | [4]; [7] 2% | [4]; [8] 22% | [4]; at 50.0 µM 37.1% | [5]; [7] -1% | [5]; [8] 60% | [6]; [7] 2%
active: [2]; at 50.0 µM 91.9% | [3]; at 50.0 µM 92.6% | [5]; at 50.0 µM 83.4% | [6]; [8] 79% | [6]; at 50.0 µM 91.4%

C/C(=N\NC(=S)N1CC(C)OC(C)C1)c1ncccn1 (configuration not stated)
active: [1]; [8] 81% | [1]; at 50.0 µM 99.5% | [2]; [8] 100% | [2]; at 50.0 µM 99.4% | [3]; [8] 100% | [3]; at 50.0 µM 99.5% | [4]; [8] 99% | [4]; at 50.0 µM 99.2% | [5]; [8] 99% | [5]; at 50.0 µM 99.3% | [6]; [7] 80% | [6]; [8] 99% | [6]; at 50.0 µM 99.3%
inactive: [1]; [7] 53% | [2]; [7] 43% | [3]; [7] 52% | [4]; [7] 52% | [5]; [7] 44%

COc1c(Br)c(=O)n(C)c(=O)n1C
inactive: [1]; [7] -11% | [2]; [7] -10% | [3]; [7] -29% | [4]; [7] -4% | [5]; [7] -26% | [6]; [7] -11%
active: [1]; [8] 99% | [1]; at 50.0 µM 89% | [2]; [8] 99% | [2]; at 50.0 µM 87.8% | [3]; [8] 98% | [3]; at 50.0 µM 91.2% | [4]; [8] 99% | [4]; at 50.0 µM 88.3% | [5]; [8] 99% | [5]; at 50.0 µM 89.2% | [6]; [8] 99% | [6]; at 50.0 µM 89%

Cc1ccc(S(=O)(=O)Nc2ccccc2C=O)cc1
inactive: [1]; [7] 17% | [1]; [8] 54% | [2]; [7] 19% | [2]; [8] 69% | [3]; [7] 16% | [3]; [8] 63% | [4]; [7] 1% | [4]; [8] 50% | [5]; [7] 4% | [5]; [8] 49% | [6]; [7] 14%
active: [1]; at 50.0 µM 99% | [2]; at 50.0 µM 99.3% | [3]; at 50.0 µM 99% | [4]; at 50.0 µM 99% | [5]; at 50.0 µM 98.8% | [6]; [8] 84% | [6]; at 50.0 µM 99.1%

N#CC(C(=O)CCCC(=O)Nc1ccc(Cl)cc1)c1ccccc1Cl (configuration not stated)
active: [1]; at 50.0 µM 96.8% | [2]; at 50.0 µM 98% | [3]; at 50.0 µM 99% | [4]; at 50.0 µM 93.9% | [5]; at 50.0 µM 99% | [6]; at 50.0 µM 96.7%
inactive: [1]; [7] 2% | [1]; [8] 0% | [2]; [7] -1% | [2]; [8] 6% | [3]; [7] 9% | [3]; [8] 4% | [4]; [7] -2% | [4]; [8] 1% | [5]; [7] 1% | [5]; [8] 30% | [6]; [7] -2% | [6]; [8] 4%

CCOC(=O)c1cnn(-c2ccccc2)c1N
active: [1]; [8] 98% | [1]; at 50.0 µM 88.8% | [2]; [8] 99% | [2]; at 50.0 µM 92.8% | [3]; [8] 98% | [3]; at 50.0 µM 89.4% | [4]; [8] 97% | [4]; at 50.0 µM 86.6% | [5]; [8] 98% | [5]; at 50.0 µM 90.2% | [6]; [8] 98% | [6]; at 50.0 µM 88.2%
inactive: [1]; [7] 62% | [2]; [7] 26% | [3]; [7] 18% | [4]; [7] 15% | [5]; [7] 63% | [6]; [7] 23%

Oc1cc(-[n+]2ccc3ccccc3c2)c(O)c2ccccc12
active: [1]; [8] 70% | [5]; [8] 72%
inactive: [1]; [7] 10% | [1]; at 50.0 µM 44.2% | [2]; [7] -1% | [2]; [8] 27% | [2]; at 50.0 µM 39.2% | [3]; [7] 11% | [3]; [8] 45% | [3]; at 50.0 µM 15.6% | [4]; [7] -4% | [4]; [8] -10% | [4]; at 50.0 µM -20.8% | [5]; [7] 24% | [5]; at 50.0 µM 64.5% | [6]; [7] 16% | [6]; [8] 46% | [6]; at 50.0 µM 54.1%

O=C1CNC(=O)c2cc(Cl)ccc2N1
inactive: [1]; [7] 46% | [1]; [8] 45% | [1]; at 50.0 µM -8.75% | [2]; [7] 25% | [2]; [8] 32% | [2]; at 50.0 µM -26.1% | [3]; [7] 34% | [3]; [8] 44% | [3]; at 50.0 µM 8.6% | [4]; [7] 28% | [4]; [8] 29% | [4]; at 50.0 µM 13.9% | [5]; [7] 34% | [5]; [8] 67% | [5]; at 50.0 µM 40.1% | [6]; [7] 44% | [6]; [8] 42% | [6]; at 50.0 µM -2.1%

CCSC(=Nc1nc2ccc(NC(C)=O)cc2s1)SCC
inactive: [1]; [7] 5% | [2]; [7] -3% | [3]; [7] -1% | [4]; [7] -3% | [5]; [7] -2% | [6]; [7] -2%
active: [1]; [8] 96% | [1]; at 50.0 µM 97.2% | [2]; [8] 97% | [2]; at 50.0 µM 98% | [3]; [8] 97% | [3]; at 50.0 µM 98.5% | [4]; [8] 83% | [4]; at 50.0 µM 96.5% | [5]; [8] 94% | [5]; at 50.0 µM 96% | [6]; [8] 96% | [6]; at 50.0 µM 97.5%

Reference: PubChem BioAssay (NCI)
